The source of these data is PubChem BioAssay AID1851 (National Center for Advancing Translational Sciences (NCATS), 2009).

Molecules are shown by their SMILES. About 4,000 (25%) of roughly 16,000 compounds were called active. Not shown: some 26% with an inconclusive outcome. The call rests on the fitted dose curve; in most records, active means well fitted curve in the direction sought with a large enough effect; inconclusive means small, poorly fitted or top-dose-only effect, or effect the other way; inactive means no such curve, though single readings can be large or run the other way. Only a sample is shown.
On the % scale 0 is the no-effect control and ±100 the full control effect.

In this experiment the target is Cytochrome P450 2C9 (Homo sapiens) (UniProt P11712). As to the kind of experiment: Cytochrome panel assay with activity outcomes. To be noted: recombinant CYP, pro-luciferin dealkylation, luminescence, p450-cyp2c9; series mostly up to 57.1 µM; activity, negative = inhibition: at the top concentration.
Sequence of Cytochrome P450 2C9 (Homo sapiens) (P11712 whole entry, looked up): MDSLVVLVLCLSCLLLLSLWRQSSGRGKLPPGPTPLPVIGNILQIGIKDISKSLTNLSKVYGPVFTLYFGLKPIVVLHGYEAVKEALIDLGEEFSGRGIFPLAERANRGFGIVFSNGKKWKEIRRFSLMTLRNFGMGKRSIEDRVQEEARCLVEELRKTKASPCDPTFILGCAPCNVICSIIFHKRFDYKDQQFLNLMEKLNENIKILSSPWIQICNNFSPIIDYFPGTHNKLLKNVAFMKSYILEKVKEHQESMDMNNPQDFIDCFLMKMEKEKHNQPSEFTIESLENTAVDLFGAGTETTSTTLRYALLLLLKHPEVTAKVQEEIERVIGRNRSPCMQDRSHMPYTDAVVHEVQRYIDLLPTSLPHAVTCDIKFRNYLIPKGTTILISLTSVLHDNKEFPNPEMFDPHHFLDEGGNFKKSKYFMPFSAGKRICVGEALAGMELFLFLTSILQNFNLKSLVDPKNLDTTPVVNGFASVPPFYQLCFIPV
Consider `C/C(Cn1nc([N+](=O)[O-])cc1C)=N\NC(=O)c1ccc(O)cc1O`, for which the “activity, negative = inhibition” value is 8.73% (inactive).
As for `CCCNC(=O)OC[C@@H]1O[C@H](CCO/N=C\[C@@H](C)[C@H](OCc2ccccc2)C(C)C)C=C[C@@H]1Oc1ccc(OC)cc1`, the activity, negative = inhibition was -22.3% [at 11.4 µM] (inactive).
Same read-out and setting: the value for `Cc1ccc(CSC(N)=Nc2ccccc2)cc1C` was 7.44% [at 11.4 µM] (inactive).
In the case of `COCCNc1nc(-c2ccc(C(=O)N(C)C)cc2)nc2ccccc12`, the activity, negative = inhibition is -2.68% [at 2.29 µM] (inactive).
Turning to `CC(C)NC(=O)CC(=O)N/N=C/c1ccc(F)cc1`, the “activity, negative = inhibition” value was -8.73% (inactive).
For `O=C1CC(N2CCN(C(c3ccccc3)c3ccccc3)CC2)C(=O)N1Cc1ccc(N2CCCC2=O)cc1` (centres undefined), the AC50 is 7.08 µM (active).
Regarding `N[C@H](C(=O)O)c1nn[nH]n1`, the “activity, negative = inhibition” value was 11.8% (inactive).
Regarding `COCCn1c(=O)cnc2cnc(Oc3ccccc3)nc21`, the “activity, negative = inhibition” value was -24.6% (inactive).
As for `O=C1CSc2ccc(C(=O)NCCC3=CCCCC3)cc2N1`, the “activity, negative = inhibition” value is -25.7% (inactive).
With `COC(=O)C1=C(CSc2nncn2C)NC(=O)NC1c1ccc(F)cc1` (centres undefined), the “activity, negative = inhibition” value is -23.8% (inactive).
For the compound `CN(C)c1ccc(-c2nc(N3CCNCC3)c3ccccc3n2)cc1`, the activity, negative = inhibition was 0.369% [at 2.29 µM] (inactive).
Still for that read-out and setting: the value for `Cn1c(=O)c2[nH]c(CCS)nc2n(C)c1=O` was 10.4% [at 11.4 µM] (inactive); that for `COc1cc2cc3c4cc(OC)c(OC)cc4cc[n+]3c(C)c2cc1OC` was 13.1% [at 25.6 µM] (inactive); that for `O=C(c1cccc(F)c1)N1CCC2(CCCN(Cc3nccs3)C2)CC1` was -3.9% (inactive).
Same read-out and setting: the value for `CN(C)Cc1ccccc1-c1cncnc1NCc1cccs1` was -10.6% [at 2.29 µM] (inactive).
In the case of `Cc1oc(-c2ccccc2F)nc1CSCC(=O)NCc1ccc2c(c1)OCO2`, the AC50 is 4.47 µM (active).
On to `CCn1cc(C(=O)NCC(=O)OC)c2cc(OC)c(OC)cc2c1=O`, for which the “activity, negative = inhibition” value was -29.2% (inactive).
On to `CN(CC[C@@H](Oc1ccc(-c2ccccc2)cc1)c1ccc(F)cc1)CC(=O)O`, for which the AC50 is 2.51 µM (active).
As to `CC(C)CC(C(=O)OCC(=O)Nc1ncc(Cl)cc1Cl)N1C(=O)c2ccccc2C1=O` (centres undefined), the AC50 is 7.08 µM (active).
Turning to `CCCCc1ccc2nc(NC(=O)OC)[nH]c2c1`, the AC50 result is “inactive”.
The same measure, in the same setting: the same measure for `CN(C)/C(CN1CCOCC1)=C1\N=C(c2ccccc2)OC1=O`: 17.8 µM (active).
`CCN(CC)c1ccc2c(c1)OC(N)=C(C#N)C2c1cccnc1` (centres undefined): the concentration at half-maximal activity (AC50) is 7.94 µM (active).
Still for that read-out and setting: the same measure for `O=C(c1cnccn1)N1CCC2(CCCN(C(c3ccccc3)c3ccccc3)C2)CC1`: 12.6 µM (active).
Same read-out and setting: the value for `CCCCCn1c(CN2CCCCC2C)nc2c1c(=O)n(C)c(=O)n2C` (centres undefined) was 15.8 µM (active).
As to `CC(C)Oc1ccc(CSC(=N)N)cc1`, the “activity, negative = inhibition” value is 11.2% (inactive).
As for `COc1ccc2[nH]cc(CCNc3ncncc3-c3ccccc3OC)c2c1`, the AC50 was 0.251 µM (active).
Same read-out and setting: the value for `Cc1ccc(-n2c(N)c(C(=O)NCc3ccco3)sc2=S)cc1` was 14.1 µM (active).
Take `CN1CCc2c(c3ccccc3n2C)C1`: the “activity, negative = inhibition” value was -11.6% (inactive).
Turning to `Nc1nc(Cl)cc(NCCO)n1`, the activity, negative = inhibition was 2.74% [at 11.4 µM] (inactive).
For `CN(CCCNC(=O)c1ccc(/C=N/O)nc1)CCCN(C)Cc1ccccc1`, the “activity, negative = inhibition” value is -0.536% (inactive).
As to `CN1CC[C@@]2(CCCN(C(=O)c3cc(C(F)(F)F)cc(C(F)(F)F)c3)C2)C1`, the “activity, negative = inhibition” value is 4.45% (inactive).
With `CNc1cc(-c2ccccc2C(F)(F)F)ncn1`, the activity, negative = inhibition was 22.5% [at 2.29 µM] (inactive).
For the compound `CSc1nc2n(n1)C(c1cc(Br)ccc1F)C(C(=O)N(C)C)=C(C)N2` (centres undefined), the AC50 is 22.4 µM (active).
Turning to `Cc1ccccc1/C=C\C1=NCCN1`, the “activity, negative = inhibition” value is 16.2% (inactive).
As to `C=C(CC)C(=O)c1ccc(OCC(=O)O)c(Cl)c1Cl`, the AC50 was 0.631 µM (active).
Turning to `CC(=O)OC[C@H]1O[C@@H](O/N=C(\C)CCN2CCc3nc(-c4ccccc4)c(-c4ccccc4)cc3C2)[C@H](OC(C)=O)[C@@H](OC(C)=O)[C@H]1OC(C)=O`, the activity, negative = inhibition is 4.27% [at 11.4 µM] (inactive).
The same measure, in the same setting: the value for `Cc1cccc(CNc2ncncc2-c2cccc(C#N)c2)c1` was -7.76% [at 2.29 µM] (inactive).
As to `COc1ccc(/C=N/n2c(-c3cccs3)n[nH]c2=S)cc1`, the concentration at half-maximal activity (AC50) was 2.24 µM (active).
The same measure, in the same setting: the value for `Cc1ccc(-n2nc3c(c2NC(=O)c2cccs2)CSC3)cc1` was 3.55 µM (active).
On to `NC(=S)c1ccc[n+]([C@@H]2O[C@@H](COP(=O)([O-])OP(=O)(O)OC[C@@H]3O[C@@H](n4cnc5c(N)ncnc54)[C@@H](OP(=O)(O)O)[C@H]3O)[C@@H](O)[C@H]2O)c1`, for which the “activity, negative = inhibition” value was -19.2% (inactive).
On the same count and under the same terms, the value for `O=C(c1ccc(F)cc1)C1CCN(CCCCc2ccccc2)CC1` was 7.51% (inactive).
Consider `Cc1nc2cnc(Oc3ccccc3)nc2n(Cc2cccs2)c1=O`, for which the concentration at half-maximal activity (AC50) was 25.1 µM (active).
With `Nc1nc2c(c(=O)[nH]1)CN(c1ccc(S(N)(=O)=O)cc1)CN2`, the “activity, negative = inhibition” value is 7.1% [at 11.4 µM] (inactive).
Regarding `CCC(=O)Nc1nonc1-c1nc2ccccc2n1N(C(=O)CC)C(=O)CC`, the AC50 was 10 µM (active).
For `CC(/C=N/NC(=O)c1cccc([N+](=O)[O-])c1)=C\c1ccccc1`, the AC50 was 0.355 µM (active).
As to `COc1cccc(NC(=O)CSc2nc3ccccc3cc2Cc2ccccc2)c1`, the AC50 was 6.31 µM (active).
Same read-out and setting: the same measure for `O=C1C2C3c4ccccc4C(c4ccccc43)C2C(=O)N1c1nc(-c2ccccc2)cs1` (centres undefined): 0.891 µM (active); for `CCOc1ccc(N2C(=O)CN=C2Nc2ccccc2F)cc1`: 12.6 µM (active).
For `CN(C)C(=O)c1ccc(-c2cncnc2NCCN2CCOCC2)cc1`, the activity, negative = inhibition was 0.0156% [at 2.29 µM] (inactive).
Turning to `Cc1nn(Cc2ccccc2Cl)c(C)c1NC(=O)CCCn1nc(C)c([N+](=O)[O-])c1C`, the “activity, negative = inhibition” value was -26.2% (inactive).
On to `CCc1cc(C(c2ccccc2OC)N2CCOCC2)c(NC(=O)c2ccccc2)s1` (centres undefined), for which the AC50 was 1.58 µM (active).
Take `O=C(c1csnn1)N1CCC2(CCCN(Cc3ccccc3)C2)CC1`: the “activity, negative = inhibition” value is -6.31% (inactive).
As for `Cc1noc(C)c1-c1nccc(N(C)C)n1`, the activity, negative = inhibition was -8.59% [at 2.29 µM] (inactive).
Same read-out and setting: the value for `CCCCCCCCC(=O)NCc1cc(OC)c(O)cc1I` was -13.8% (inactive).
For the compound `Cc1cc(OCC(F)(F)C(F)(F)C(F)(F)C(F)(F)C(F)(F)C(F)F)nc(N)n1`, the AC50 was 12.6 µM (active).
In the case of `COc1ccccc1C(c1nnnn1C(C)(C)C)N1CCCc2ccccc21` (centres undefined), the concentration at half-maximal activity (AC50) is 3.98 µM (active).
As to `O=C(O)CN(CCN(CC(=O)O)CC(=O)O)CC(=O)O.[Cu]`, the activity, negative = inhibition was 4.98% [at 11.4 µM] (inactive).
Consider `CC(=O)OC[C@@H]1O[C@H](C/C=N\O[C@@H](C)c2cn([C@H]3COC[C@H]3O)nn2)C=C[C@@H]1OC(C)=O`, for which the “activity, negative = inhibition” value was 17.7% [at 11.4 µM] (inactive).
The same measure, in the same setting: the value for `COC(=O)[C@]1(C)CCC(c2ccc(C)cc2)=C(CC(=O)O)C1` was 3.21% [at 11.4 µM] (inactive).

For orientation: AC50 means the concentration at which the activity in the assay is half-maximal.
